# Bioassay records (PubChem)
# Only some compounds are listed: those with a hit (about 2.4% of all), similar ones and a draw of the others.
# HepG2 tox – counter-screen for TGF-b inhibitors: cytotoxicity in HepG2 cells | AID 588856 | 410,000 tested, 0.76% active | Potency, µM (titrated, usually from 46.1 µM), inactives show at the highest dose activity change, negative = cytotoxicity, actives largely listed as cytotoxic | HepG2 CAGA-GFP viability, ATP luminescence, 18 h
#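 HepG2 CAGA-GFP cells (1000/well, DMEM with 1% FBS) received compound, then TGF-beta at 500 pg/mL final, and were incubated 18 hours at 37 degrees C. Viability was read by CellTiter-Glo luminescence. Media-only wells were set as complete cell-killing and DMSO as no toxicity.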
# ATXN viability – cell viability loss in ATXN counter-screen | AID 651635 | Potency, µM (series often up to 56.7 µM), actives largely listed as cytotoxic | S2 cells (HEK-293 line with an ATXN2-luciferase reporter) viability, CellTiter-Fluor protease fluorescence, 24 h | 400,000 tested, 0.49% active; note: nearly all actives have a fitted effect of over 40% in size
# Anesthetic bind – candidate novel general anesthetic via apoferritin binding. P02791. apoferritin/1-aminoanthracene competitive binding, fluorescence. Potency, µM (series often up to 77.5 µM), for inactives: at the highest dose activity change, negative = displacement, hits mostly inhibitors. 350,000 tested, 0.074% active; note: % is set by controls: 0 for no effect and ±100 for the full control effect; nearly all actives have a fitted effect of over 20% in size
# Target sequence (P02791 2-175 limits assumed): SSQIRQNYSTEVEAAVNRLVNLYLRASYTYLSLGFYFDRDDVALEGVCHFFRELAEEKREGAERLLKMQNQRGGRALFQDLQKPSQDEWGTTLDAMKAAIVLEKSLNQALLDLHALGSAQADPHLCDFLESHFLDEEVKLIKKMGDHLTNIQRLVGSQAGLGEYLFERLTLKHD
#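 Read-out: endpoint 1-AMA fluorescence, excitation 380 nm and emission 535 nm, after compounds sit 10 min at room temperature with 10 uM horse-spleen apoferritin in 50% saturated 1-AMA/PBS. Values come from four-parameter Hill fits.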
# ATXN2 expr inh – ATXN2 expression inhibition; 360,000 tested, 0.72% active; HEK-293 ATXN2-luciferase reporter, luminescence, 24 h; Potency, µM (titrated, usually from 57 µM), without a hit: at the top dose activity change, negative = inhibition, actives largely listed as inhibitors; note: % is set by controls: 0 for no effect and ±100 for the full control effect; nearly all actives have a fitted effect of over 55% in size
#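 qHTS (up to 57 uM final) was run with 24 h compound exposure of reporter cells at 37 °C. Each well was multiplexed: SteadyGlo luminescence measured ATXN2-luciferase expression after a fluorogenic Gly-Phe-AFC viability readout (25 uM final).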
# TGFb inhibitor – inhibitors of TGF-b signaling; AID 588855; HepG2 CAGA-GFP TGF-b/SMAD3 reporter, GFP fluorescence, 18 h; TGF-beta stimulated, 500 pg/mL final; Potency, µM (titrated, usually from 46.1 µM), for the others: at the top dose activity, negative = inhibition, usual class: inhibitors; 410,000 tested, 1.2% active; note: % is set by controls: 0 for no effect and ±100 for the full control effect; nearly all actives have a fitted effect of over 65% in size
#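 Per well, imaged GFP fluorescence of HEPG2 CAGA-GFP cells gives the signal; cells get compound, then TGF-beta (500 pg/mL final), 18 h at 37 degrees C; %Activity versus -TGF-beta and +DMSO controls.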
# Numbers without * were called inactive; i = inactive; u = inconclusive; x = no result shown; ! = not active in a repeat; [ ] = another dose, or the depositor's remark. Calls come from the whole dose curve; as a rule, active = well fitted curve in the direction sought with a large enough effect; inconclusive = small, poorly fitted or top-dose-only effect, or another doubt; inactive = no such curve, though single readings can be large; an effect the other way counts as inactive or inconclusive. Potency is the fitted concentration of half-maximal effect.
SMILES,HepG2 tox,ATXN viability,Anesthetic bind,ATXN2 expr inh,TGFb inhibitor
COc1ccc(NC(=O)c2cc([N+](=O)[O-])ccc2O)cc1,10µM*,u,-20%,x,11µM*
CCC(=O)NC[C@H](Cc1ccc(OCCc2nc(-c3ccccc3)oc2C)cc1)NC(C)=CC(=O)c1ccc(C(F)(F)F)cc1,x,x,x,22µM*,x
O=C(Cn1sc2ccccc2c1=O)Nc1ccc(F)cc1,22µM*,x,x,u,18µM*
Cc1cccc(OCCOc2ccccc2C=C(C#N)C#N)c1,-83%,u,-15%,3%,10µM*
O=C(Oc1cccc2cccnc12)c1ccco1,-53%,i,2%,-7%,13µM*
CCCCN(CC)CCCNC(=O)c1ccc2c(c1)N(Cc1ccc(C)cc1)C(=O)c1ccccc1S2,11µM*,x,u,x,14µM*
COc1ccc(CNC(=O)N2CCc3nc(Nc4cc(OC)c(OC)c(OC)c4)ncc3C2)cc1,-14%,i,x,16%,3%
C[C@H]1C[C@@H]2[C@H]([C@@H](O)C[C@@]3(C)[C@H]2CC[C@]3(O)C(=O)COC(=O)CCC(=O)O)[C@@]2(C)C=CC(=O)C=C12,x,i,x,x,x
COc1ccc(N(C(=O)Cc2cccs2)C(C(=O)NC2CCCC2)c2ccncc2)cc1OC (stereo not drawn),0%,i,2%,-7%,18%
Nn1c(SCC(=O)Nc2nccs2)nnc1-c1cccnc1,-7%,i,x,-8%,-8%
Nc1nc(-c2ccccc2)c(N=Nc2cccc3ccccc23)s1,-101%,u,u,-36%,11µM*
C=CC(=O)Nc1cccc(N(C)c2ccnc(Nc3ccc(N4CCN(C)CC4)cc3)n2)c1,0%,16µM*,x,u,5µM*
CCN(CC)CC(=O)c1c(C)n(C)c2ccc(OC)cc12,-4%,x,x,x,4%
CCc1nc2ccccc2c(C(=O)Nc2ccc(F)cc2)c1C,1%,i,-1%,-1%,10%
CCOc1ccc(CC2S/C(=N/N=C/c3ccco3)NC2=O)cc1 (stereo not drawn),-17%,i,-2%,6%,-14%
Cc1cc(C(=O)CCl)c(C)n1Cc1ccco1,-26%,25µM*,-19%,u,u
Nc1ccc(N2CCCCC2)c2nonc12,-76%,i,-11%,x,13µM*
Cc1c(Cl)cccc1N1CC(c2nc3ccccc3n2Cc2ccccc2F)CC1=O (stereo not drawn),-31%,32µM*,-14%,0%,u
COc1ccc(-c2cccc(NS(=O)(=O)c3cc(C(F)(F)F)ccc3Cl)c2)nn1,-8%,i,-23%,-6%,u
Oc1c(Br)cc(Br)cc1CNc1cccc2cccnc12,-63%,i,-8%,x,u
CCN1CCC(N[C@H]2C[C@@H](C(=O)NC)N(Cc3cccc4ccccc34)C2)CC1,x,i,x,x,x
COc1ccccc1C(C[N+](=O)[O-])c1c(N)n(C)c(=O)n(C)c1=O (stereo not drawn),10µM*,x,-5%,x,7.1µM*
C=Cc1ccc(CC2(C)C(=O)Nc3ccc(-c4cccnc4)cc32)cc1 (stereo not drawn),-13%,u,x,-3%,0%
COc1cccc(/C=N/NC(=O)C(C)n2nc(C)c([N+](=O)[O-])c2C)c1O (stereo not drawn),-7%,u,1%,25µM*,-1%
Cc1ccc(-n2c(C)nn(CCOc3ccccc3)c2=O)cc1,31%,i,-15%,33%,-8%
